Source: PubChem (National Center for Advancing Translational Sciences (NCATS))
Rows were chosen to be rich in hits. Some 19% of all compounds tested hit in one or more screens of this group.
HT1080 IDH1KD tx = kills HT-1080 cells with IDH1 knockdown; HT-1080 IDH1 knockdown viability, ATP luminescence, 48 h; Potency, µM (top dose mostly 46.1 µM), most hits filed as cytotoxic; 2% of 360,000 active; AID 686971
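Assay cells: HT-1080 with IDH1 knockdown, 750 per well, RPMI/5% FBS. Exposure: 48 h at 37 °C following 2 h pre-incubation. Read: CellTiter-Glo luminescence; fitted concentration-response, curve class assigned.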
IL-1B inflam inh = blocks inflammasome-driven IL-1 beta release; THP-1 LPS/ATP IL-1B secretion, AlphaLISA, 16 h; active compounds read low; activity change, % at 57.5 µM; 4.7% of 360,000 active; in the data active = activity change below about -50%; inconclusive = mostly about -30% to -49%
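Secreted IL-1B measured by AlphaLISA bead assay after 16 h compound exposure of THP-1 cells; compounds (final up to 57.5 uM) added 1 h before LPS (250 ng/mL) and ATP (1.25 mM) stimulation; lower signal means less secretion.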
DT40 TDP1 CPT = growth inhibition of DT40 Tdp1-/-;hTDP1 cells with camptothecin (screen for TDP1 inhibitors); Potency, µM (series often up to 46.2 µM), most hits filed as inhibitors; chicken DT40 Tdp1-/-;hTDP1 cells + 20 nM CPT, ATP luminescence, 48 h; 12% of 420,000 active; also: nearly all actives have a fitted effect of over 55% in size
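Chicken DT40 Tdp1-/- cells stably complemented with human TDP1 were seeded at 400 cells/well in medium containing 20 nM camptothecin, exposed to pin-transferred compounds, and grown at 37 °C for at least 48 hr. Viability was read as ATP luminescence.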
HT1080NT lethal = kills 2HG-producing HT-1080-NT fibrosarcoma cells; HT-1080-NT fibrosarcoma viability, CellTiter-Glo ATP luminescence, 48 h; Potency, µM (top dose mostly 46.1 µM), hits mostly cytotoxic; 1.6% of 360,000 active; AID 686970;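 also: NT is the 2HG producing partner of a matched IDH1 knockdown line; nearly all actives have a fitted effect of over 55% in size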
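Luminescent CellTiter-Glo readout after 48 hours of compound exposure at 37 degrees C defined viability of HT-1080-NT cells. Activity was normalized to DMSO wells and cell-free media wells; concentration-response curves were fitted and assigned curve classes.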
TDP1 cell noCPT = qHTS for Inhibitors of human tyrosyl-DNA phosphodiesterase 1 (TDP1): qHTS in cells in absence of CPT | DT40 Tdp1-/- hTDP1 cells, no CPT, ATP luminescence, 48 h | Potency, µM (titrated, usually from 46.2 µM), hits mostly inhibitors | 15% of 420,000 active; also: nearly all actives have a fitted effect of over 55% in size
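DT40 Tdp1-/-;hTDP1 cells, no CPT (DMSO vehicle only), 400 cells/well; compounds pin-transferred; ≥48 hr, 37 °C; CellTiter-Glo 30 min RT dark, luminescence read.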
Of the large screens only hits and unclear results are named; the others gave an inactive call. Unless noted, calls follow the shape of the dose curve; as a rule, active = well fitted curve in the direction sought with a large enough effect; inconclusive = small, poorly fitted or top-dose-only effect, or another doubt; inactive = no such curve, though single readings can be large; an effect the other way counts as inactive or inconclusive.

Cc1cc(-c2ccccc2)n(-c2ccc(C(=O)N3CCN(c4ncccn4)CC3)cc2)n1	DT40 TDP1 CPT inconclusive, TDP1 cell noCPT inconclusive
CCC1(C)CC(=O)c2c(ccc3oc(C(=O)NCc4ccccc4)c(C)c23)O1 (centres undefined)	DT40 TDP1 CPT 29µM, TDP1 cell noCPT 16µM (no result: HT1080 IDH1KD tx, IL-1B inflam inh, HT1080NT lethal)
CC(=O)Nc1ccc(-c2ccnc3c2CC(C)(C(=O)NCc2cccc(Cl)c2)O3)cc1 (centres undefined)	HT1080 IDH1KD tx inconclusive, DT40 TDP1 CPT inconclusive, HT1080NT lethal inconclusive, TDP1 cell noCPT 23µM
O=C(c1cc(-c2ccncc2)nc2ccccc12)N1CCN(S(=O)(=O)/C=C/c2ccccc2)CC1	IL-1B inflam inh inconclusive, DT40 TDP1 CPT inconclusive, TDP1 cell noCPT 18µM
Cc1c(C(=O)NNC(=O)c2ccccc2O)oc2ccc(Br)cc12	DT40 TDP1 CPT 21µM, TDP1 cell noCPT inconclusive
CCOc1ccc2oc(C(=O)NNC(=O)c3ccccc3O)c(C)c2c1	DT40 TDP1 CPT inconclusive, HT1080NT lethal inconclusive, TDP1 cell noCPT 26µM
Cc1cc(Nc2ccccc2O)c2ccccc2n1	IL-1B inflam inh -63.0, DT40 TDP1 CPT inconclusive, TDP1 cell noCPT inconclusive
NCCn1c(-c2ccccc2)cc(C(=O)O)c1-c1ccccc1F	none
c1ccc2[nH]c(CN3CCN(c4ncnc5c4oc4ccccc45)CC3)nc2c1	IL-1B inflam inh inconclusive, DT40 TDP1 CPT 23µM, HT1080NT lethal inconclusive, TDP1 cell noCPT 23µM
COc1ccc(-c2cn(-c3ccc(Cl)cc3)c3[n+]2CCCCC3)cc1	IL-1B inflam inh inconclusive, DT40 TDP1 CPT 2.3µM, TDP1 cell noCPT 2.6µM
Cc1ccsc1C1Nc2ccc3ncccc3c2C2=C1C(=O)CC(C)(C)C2 (centres undefined)	HT1080 IDH1KD tx inconclusive, DT40 TDP1 CPT 13µM, HT1080NT lethal 10µM, TDP1 cell noCPT inconclusive
Cc1ccc(Cl)cc1NC(=O)C(C)n1nnc2sc3c(c2c1=O)CCCC3 (centres undefined)	DT40 TDP1 CPT 26µM, TDP1 cell noCPT 16µM (no result: HT1080 IDH1KD tx, IL-1B inflam inh, HT1080NT lethal)
COc1ccc(CCN2CC(C(=O)N(C)CCc3cn[nH]c3)CCC2=O)cc1 (centres undefined)	none
Cc1ccc(NC(=O)COCc2cc(-c3cccs3)on2)cc1Cl	none (no result: HT1080 IDH1KD tx, IL-1B inflam inh, HT1080NT lethal)
COc1ccc(Cn2nnnc2C(c2ccccn2)N2CCN(c3cc(Cl)ccc3C)CC2)cc1 (centres undefined)	IL-1B inflam inh inconclusive, DT40 TDP1 CPT 29µM, TDP1 cell noCPT inconclusive
Cc1ccc2cc(CN(CC3CCCO3)C(=S)NCc3ccco3)c(=O)[nH]c2c1 (centres undefined)	IL-1B inflam inh inconclusive
CC1(C)NC(=O)N(CC(=O)OCC(=O)N2CCN(S(=O)(=O)c3ccccc3)CC2)C1=O	none
COc1cc2c(cc1OC)CN(c1ccc(F)cc1[N+](=O)[O-])CC2	IL-1B inflam inh -67, TDP1 cell noCPT inconclusive
Cc1c(Cl)cccc1NC(=O)Cn1nnc2sc3c(c2c1=O)CCCC3	none (no result: HT1080 IDH1KD tx, IL-1B inflam inh, HT1080NT lethal)
CC(=O)c1ccc(OCC(O)COc2ccc(C(C)=O)cc2)cc1	none
CCOC(=O)C(=O)NCC(c1cccs1)S(=O)(=O)c1ccc(Cl)cc1 (centres undefined)	none
